# Inconclusive results are not listed. A call without a number means that no potency is given here. Calls of active or inactive are those of the source. Unless noted, calls come from the whole dose curve; as a rule, active = well fitted curve in the direction sought with a large enough effect in the repeat runs; inconclusive = weak or mixed curves; inactive = no such curve, though single readings can be large; an effect the other way counts as inactive or inconclusive.
# Columns and labels:
# [1] = qHTS assay for small molecules that induce genotoxicity in human embryonic kidney cells expressing luciferase-tagged ATAD5 (AID 651632); note: nearly all actives have a fitted effect of over 15% in size
# Method in brief: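 HEK293T cells carrying a luciferase reporter tagged to ATAD5 were exposed to compound or DMSO vehicle for 16 hr at 37C, 5% CO2. Amplite was added, and after 30 min at room temperature luciferase activity was read as a marker of ATAD5 induction.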
# [2] = qHTS assay for small molecule agonists of the p53 signaling pathway - cell viability (AID 651633; calls by dose curve; note: nearly all actives have a fitted effect of over 30% in size; note: potency is the fitted concentration of half-maximal effect)
# Method in brief: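 p53RE-bla cells were treated with compound for 16 hours at 37 C. Cytotoxicity was then measured as CellTiter-Glo luminescence after 30 min at room temperature.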
# [3] = qHTS assay for small molecules that induce genotoxicity in human embryonic kidney cells expressing luciferase-tagged ATAD5 - cell viability (AID 651634; calls by dose curve; note: nearly all actives have a fitted effect of over 25% in size; note: potency is the fitted concentration of half-maximal effect)
# Method in brief: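 HEK293T cells expressing luciferase-tagged ATAD5 were exposed to compound or DMSO for 15.5 hr at 37C, 5% CO2. Viability was then read as live-cell protease activity by CellTiter-Fluor fluorescence after 30 min at 37C.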
# [4] = qHTS assay for small molecule disruptors of the mitochondrial membrane potential - cell viability (AID 720634; calls by dose curve; note: nearly all actives have a fitted effect of over 20% in size; note: potency is the fitted concentration of half-maximal effect)
# Method in brief: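 HepG2 cells seeded overnight at 37 C, then exposed to compound or DMSO for 1 hr at 37 C, 5% CO2. m-MPI dye added, then CellTiter-Glo for 30 min at room temperature; viability read as ATP luminescence.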
# [5] = qHTS assay for small molecule disruptors of the mitochondrial membrane potential (AID 720635); note: potency is the fitted concentration of half-maximal effect
# Method in brief: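 HepG2 cells exposed to compound 1 hr at 37C, then Mito-MPS dye 30 min. Ratio read of aggregate (540/590 nm) versus monomer (490/535 nm) fluorescence.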
# [6] = qHTS assay to test for compound auto fluorescence at 590 nm (red) in HepG2 cells (AID 720674)
# Method in brief: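 Seeding: 2,000 HepG2 cells/well, MEM/10% FBS, overnight 37 C. Dosing: compound vs DMSO. Incubation: 1 hr, 37 C, 5% CO2. Read: fluorescence 540 ex/590 em, Rose Bengal sodium as red reference.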
# [7] = qHTS assay to test for compound auto fluorescence at 535 nm (green) in HepG2 cells (AID 720675)
# [8] = qHTS assay to test for compound auto fluorescence at 460 nm (blue) in HEK293 cells (AID 720678)
# Method in brief: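 HEK293 cells (2,000 per well, medium with 10% dialyzed FBS) attached for 4-5 hr at 37C, then received compound and stood overnight at 37C, 5% CO2. Blue fluorescence was read at Ex/Em 405/460 nm and expressed relative to triamterene.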
# [9] = qHTS assay to test for compound auto fluorescence at 590 nm (red) in HEK293 cells (AID 720679)
# Method in brief: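 HEK293 cells (2,000/well, medium with 10% dialyzed FBS) attached for 4-5 hr at 37C, received 23 nL compound and were incubated overnight at 37C, 5% CO2. Red fluorescence was then read at 540/590nm Ex/Em, referenced to Rose Bengal sodium.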
# [10] = qHTS assay to test for compound auto fluorescence at 535 nm (green) in HEK293 cells (AID 720680)
# [11] = qHTS assay to test for compound auto fluorescence at 460 nm (blue) in HEK293 cell free culture (AID 720681)
# Method in brief: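 Compounds were added to cell-free DMEM with 10% FBS and fluorescence read directly. The blue channel used 405 nm excitation and 460 nm emission, with triamterene as the reference fluorophore.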
# [12] = qHTS assay to test for compound auto fluorescence at 535 nm (green) in HEK293 cell free culture (AID 720682)
# Method in brief: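 DMEM + 10% FBS, cell-free; cpd or DMSO pinned in; Ex485/Em535 read; output as fluorescein-equivalent signal.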
# [13] = qHTS assay to test for compound auto fluorescence at 590 nm (red) in HepG2 cell free culture (AID 720684)
# Method in brief: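 Compound was pinned into wells holding MEM with 10% FBS and no cells, and red fluorescence was read at Ex/Em 540/590 nm. Signal is expressed as auto fluorescence equivalency relative to Rose Bengal sodium.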
# [14] = qHTS assay to test for compound auto fluorescence at 460 nm (blue) in HepG2 cell free culture (AID 720685)
# Method in brief: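 Compound (23 nL) or DMSO pinned into cell-free MEM with 10% FBS; blue fluorescence read at 405/460 nm excitation/emission, expressed as auto-fluorescence equivalency to triamterene.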
# [15] = qHTS assay to test for compound auto fluorescence at 535 nm (green) in HepG2 cell free culture (AID 720686)
# [16] = qHTS assay to test for compound auto fluorescence at 460 nm (blue) in HepG2 cells (AID 720687)
# Method in brief: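 HepG2 cells in MEM with 10% FBS, attached overnight at 37 C, were exposed to compound or DMSO for 1 hr at 37 C, 5% CO2. Blue fluorescence was read at 405/460 nm, with triamterene as reference fluorophore.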
# [17] = qHTS assay to test for compound auto fluorescence at 590 nm (red) in HEK293 cell free culture (AID 720683)
# Method in brief: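 Cell-free wells of DMEM with 10% FBS received compound, and intrinsic fluorescence was read at excitation/emission 540/590 nm. Values expressed as equivalence to Rose Bengal sodium.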
# [18] = biological target: Glucocorticoid receptor (Homo sapiens) (UniProt P04150); assay: qHTS assay to identify small molecule agonists of the glucocorticoid receptor (GR) signaling pathway (AID 720691; active = well fitted activation curve with a large enough effect in the signal ratio in the repeat runs, not every such curve was filed as active; the % refers to the signal ratio); settings: GR-bla HeLa, beta-lactamase reporter ratio, 18 h; activation: at 62.4 µM (top of the series)
# Method in brief: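 GR-bla HeLa cells (beta-lactamase reporter under glucocorticoid response element) were plated 4 h at 37 C/5% CO2, given compounds in DMSO, and incubated 18 h at 37 C. LiveBLAzer B/G FRET substrate was added for 2 h at room temperature, then fluorescence intensity read.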
# [19] = biological target: Glucocorticoid receptor (Homo sapiens) (UniProt P04150); assay: qHTS assay to identify small molecule antagonists of the glucocorticoid receptor (GR) signaling pathway (AID 720692; active = well fitted inhibition curve with a large enough effect in the signal ratio in the repeat runs, not every such curve was filed as active; the % refers to the signal ratio)
# Method in brief: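 GR-bla HeLa cells (beta-lactamase reporter under glucocorticoid response element) were pre-plated 4 h at 37 C, treated with compounds plus 5 nM dexamethasone (final) for 18 h, then read by LiveBLAzer B/G FRET fluorescence after 2 h.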
# Sequence of Glucocorticoid receptor (Homo sapiens) (P04150 whole entry, looked up): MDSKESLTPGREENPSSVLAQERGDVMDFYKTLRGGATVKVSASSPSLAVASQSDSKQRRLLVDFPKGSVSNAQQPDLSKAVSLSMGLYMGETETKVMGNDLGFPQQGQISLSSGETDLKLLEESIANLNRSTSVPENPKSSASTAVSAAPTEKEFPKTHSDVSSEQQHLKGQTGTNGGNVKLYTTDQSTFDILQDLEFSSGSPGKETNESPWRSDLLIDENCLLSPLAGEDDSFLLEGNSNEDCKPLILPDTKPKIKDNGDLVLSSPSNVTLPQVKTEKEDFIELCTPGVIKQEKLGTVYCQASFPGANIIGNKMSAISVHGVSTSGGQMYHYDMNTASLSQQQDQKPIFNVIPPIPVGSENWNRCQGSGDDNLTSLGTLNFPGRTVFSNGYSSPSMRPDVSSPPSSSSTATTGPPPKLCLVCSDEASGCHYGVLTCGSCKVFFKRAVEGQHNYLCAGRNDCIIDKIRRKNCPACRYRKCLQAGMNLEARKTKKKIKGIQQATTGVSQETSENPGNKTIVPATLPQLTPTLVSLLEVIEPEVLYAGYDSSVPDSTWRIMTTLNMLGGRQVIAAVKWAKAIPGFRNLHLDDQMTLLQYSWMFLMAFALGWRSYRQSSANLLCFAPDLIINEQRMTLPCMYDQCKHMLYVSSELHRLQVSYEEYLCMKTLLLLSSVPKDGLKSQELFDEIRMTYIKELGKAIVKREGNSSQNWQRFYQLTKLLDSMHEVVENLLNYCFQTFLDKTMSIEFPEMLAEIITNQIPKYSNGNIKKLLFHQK
Compound,Potency [1],Potency [2],Potency [3],Potency [4],Potency [5],Potency [6],Potency [7],Potency [8],Potency [9],Potency [10],Potency [11],Potency [12],Potency [13],outcome [14],Potency [15],outcome [16],Potency [17],Potency [18],Potency [19]
CC(O)[C@@H]1NC(=O)[C@H](Cc2ccccc2)NC(=O)[C@H](C(C)O)NC(=O)[C@H](CCCCN)NC(=O)[C@H](Cc2c[nH]c3ccccc23)NC(=O)[C@H](Cc2ccccc2)NC(=O)[C@H](Cc2ccccc2)NC(=O)[C@H](CC(N)=O)NC(=O)[C@H](CCCCN)NC(=O)[C@@H](NC(=O)CNC(=O)[C@H](C)N)CSSC[C@@H](C(=O)O)NC(=O)[C@H](CO)NC1=O (stereo partly specified),inactive,inactive,inactive,inactive,inactive,inactive,inactive,inactive,inactive,inactive,inactive,inactive,inactive,inactive,inactive,inactive,–,–,–
CCCCCCOc1ccc(C(=N)N(CCCC)CCCC)c2ccccc12,inactive,21.1 µM (active),23.7 µM (active),26.6 µM (active),8.41 µM (active),–,inactive,inactive,inactive,inactive,inactive,inactive,inactive,inactive,inactive,inactive,inactive,–,–
CO[C@H]1C[C@@H]2CC[C@@H](C)[C@@](O)(O2)C(=O)C(=O)N2CCCC[C@H]2C(=O)O[C@H]([C@H](C)C[C@@H]2CC[C@@H](OC(=O)C(C)(CO)CO)[C@H](OC)C2)CC(=O)[C@H](C)/C=C(\C)[C@@H](O)[C@@H](OC)C(=O)[C@H](C)C[C@H](C)/C=C/C=C/C=C/1C,inactive,inactive,inactive,inactive,inactive,inactive,inactive,–,inactive,inactive,inactive,inactive,inactive,inactive,inactive,inactive,inactive,–,–
O=C(Cn1c(=O)sc2ccc(Cl)cc21)N1CCN(CCO)CC1,inactive,inactive,inactive,inactive,inactive,inactive,inactive,inactive,inactive,inactive,inactive,inactive,inactive,inactive,inactive,inactive,–,inactive,–
CCCCc1cc2c(=O)c(C(=O)OC)c[nH]c2cc1OCc1ccccc1,inactive,inactive,inactive,inactive,inactive,inactive,inactive,inactive,inactive,inactive,inactive,inactive,inactive,–,inactive,inactive,inactive,inactive,inactive
COC(F)(F)C(Cl)Cl,inactive,inactive,inactive,inactive,inactive,inactive,inactive,–,inactive,inactive,inactive,inactive,inactive,inactive,inactive,inactive,inactive,inactive,inactive

# Reference: PubChem BioAssay (Tox21)
